# Records with an inconclusive call do not appear. A call without a number means that no potency is given here. A number with no mark means an inactive call. Active and inactive are the calls of the source. Unless noted, the call rests on the fitted dose curve; in most records, active means well fitted curve in the direction sought with a large enough effect in the repeat runs; inconclusive means weak or mixed curves; inactive means no such curve, though single readings can be large; an effect the other way counts as inactive or inconclusive.
# What was measured:
# [1] = qHTS assay to identify small molecule antagonists of the estrogen related receptor (ERR) signaling pathway (AID 1224819;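 further: luminescence from an ERR-driven luciferase reporter measured with One-Glo reagent; series mostly up to about 46 µM; nearly all actives have a fitted effect of over 50% in size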)
# How it was run: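 ERR reporter cells were plated at 2,000 cells/well and left 6 h at 37 C/5% CO2 before pin-tool transfer of compounds in DMSO. After 18 h at 37 C, One-Glo was added and luminescence was read 30 min later at room temperature.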
# [2] = qHTS assay to identify small molecule agonists of the estrogen related receptor (ERR) signaling pathway (AID 1224820); further: potency means the concentration at half of the fitted maximal effect
# How it was run: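 Quantitative HTS of the LOPAC library used NTP ERR reporter cells treated 18 h at 37 C. Signal is luminescence after One-Glo addition and a 30 min room-temperature incubation.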
# [3] = tested on: estrogen-related receptor alpha (ERRalpha) with PGC-1alpha coactivator, human; test: qHTS assay to identify small molecule antagonists of the estrogen related receptor signaling pathway with the pleiotropic PPARgamma coactivator (PGC) (AID 1224821; calls by dose curve;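 further: series mostly up to about 46 µM; lower luminescence signal means antagonism of PGC/ERR signalling; nearly all actives have a fitted effect of over 50% in size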)
# How it was run: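 Quantitative HTS for antagonism: PGC/ERR cells received compounds after 6 h attachment and were incubated 18 h at 37 C, with luminescence (One-Glo) as the endpoint.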
# [4] = qHTS assay to identify small molecule agonists of the estrogen related receptor signaling pathway with the pleiotropic PPARgamma coactivator (PGC) (AID 1224823); further: potency means the concentration at half of the fitted maximal effect
# How it was run: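 Cell-based luciferase assay in the NTP-supplied PGC/ERR line, 2,000 cells/well; 18 h compound exposure at 37 C, luminescence after One-Glo.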
structure (smiles),measurement,setting,value
CCCCCCCCCCCCCC(=O)O[C@@H]1[C@@H](C)[C@@]2(O)[C@@H](C=C(CO)C[C@@]3(O)C(=O)C(C)=C[C@@H]23)C2C(C)(C)[C@@]21OC(C)=O (some centres undefined),Potency,[1],inactive
same,Potency,[2],8.72 nM (active)
same,Potency,[3],inactive
same,Potency,[4],6.71 nM (active)

# Source: PubChem BioAssay (Tox21)
